High-throughput results (PubChem BioAssay)
This is a sample that favours compounds with a hit; in the whole collection about 3.7% have one here.
TMEM16A inh – mouse TMEM16A channel inhibition, primary screen; Q8BHY3; normalized B-score (activity score, 25-100; higher = stronger inhibition) at 10 µM; HEK293 TMEM16A/YFP iodide influx fluorescence, ionomycin; AID 588511; hit rate 1.2% among 310,000;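 active = ratio plate-corrected score three or more library SD toward inhibition, starting fluorescence score within five deviations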;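 also: score derived from kinetic fluorescence span divided by baseline fluorescence per well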
Kir21 inh – blocks the mouse Kir2.1 inward-rectifier potassium channel; P35561; HEK293-Kir2.1, FluxOR thallium flux fluorescence; hits give low values; B-score at 10 µM; hit rate 0.85% among 310,000;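 active = fluorescence ratio B-score at or below minus 3 SD of library scores, with starting-brightness B-score within 2 SD, cut at about -4.2 in these data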;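 also: channel flux triggered by added potassium and thallium sulfate stimulus; B-score of peak minus minimum fluorescence over baseline after thallium stimulus; more negative B-score means stronger Kir2.1 block with less thallium influx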
GPR7 antag – antagonists of human GPR7 (neuropeptides B/W receptor 1); P48145; GPR7-expressing cells, fluorescence antagonist assay; inhibition, % at 4.4 µM; hit rate 1.1% among 290,000; in the data active = inhibition above about 16%, passing the limit was not always enough;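 also: cells stimulated with the agonist NPW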
Target sequence (P48145 whole entry, looked up): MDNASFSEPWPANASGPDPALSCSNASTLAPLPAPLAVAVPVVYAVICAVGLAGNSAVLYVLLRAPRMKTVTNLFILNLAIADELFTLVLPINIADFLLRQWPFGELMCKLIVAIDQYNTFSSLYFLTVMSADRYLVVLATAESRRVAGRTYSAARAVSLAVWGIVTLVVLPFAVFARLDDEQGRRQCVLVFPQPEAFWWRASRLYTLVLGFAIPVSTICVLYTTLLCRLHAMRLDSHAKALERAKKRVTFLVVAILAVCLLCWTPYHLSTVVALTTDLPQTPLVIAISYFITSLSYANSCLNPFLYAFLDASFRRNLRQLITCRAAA
CHT inh – inhibitors of human choline transporter CHT; Q9GZV3; CHT-expressing cells, membrane potential dye, choline response; hits give low values; B-score at 10 µM; hit rate 0.86% among 310,000; AID 488975;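 active = B-score over 3 SD under the library average, and starting fluorescence ratio not unusually high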;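 also: choline stimulus applied at its EC90 after an EC20 pre-addition; B-score computed on integrated fluorescence ratio after choline addition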
TMEM16A act – activators or potentiators of mouse TMEM16A chloride channel; HEK293 TMEM16A/YFP-H148Q/I152L, iodide quench fluorescence; hits give low values; B-score at 10 µM; hit rate 0.3% among 340,000; AID 623877;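 active = fluorescence-ratio B-score plate-corrected deviation score at least 3 library SD below zero, with starting fluorescence score within 5 deviations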;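 also: channel opened by trigger with iodide after compound preincubation; score built on the fluorescence ratio of max minus min over baseline; more negative score means more quench and so TMEM16A activation or potentiation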
CHT allo act – human CHT allosteric activation; hit rate 0.49% among 310,000; B-score at 10 µM; AID 488977; CHT-expressing cells, membrane potential dye, choline EC20; hits give high values; LV-AA mutant CHT in HEK293 cells; Q9GZV3;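 active = initial fluorescence not abnormally high and integrated response B-score, plate-corrected, over 3 SD above library mean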
CHT block conf – human CHT inhibition, confirmatory screen | AID 493221 | shares compounds with CHT inh | hit rate 70% among 2,400 | CHT activity remaining % of control (hits give low values), % at 10 µM | CHT-expressing cells, choline membrane potential dye; LV-to-AA substituted CHT, HEK293 cells;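 active = choline transporter activity left, mean of duplicates at 10 µM, below buffer-only control mean minus 3 SD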;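 also: depolarization triggered by choline at its EC90 following an EC20 pre-addition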
HEK293 CHT ctr – CHT inhibitor counter-screen hit in parental HEK293 cells; shares compounds with CHT inh; membrane potential dye, choline response; active = decrease or increase beyond buffer ±3SD; membrane potential ratio readout (active if shifted either direction beyond buffer ±3SD; no single direction) at 10 µM; hit rate 4% among 2,400;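 also: parental cells lack the transporter so any hit is non-specific; ratio is peak minus trough fluorescence over baseline after EC90 choline challenge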
A number is an active result; – = inactive; · = no result shown.

SMILES	TMEM16A inh	Kir21 inh	GPR7 antag	CHT inh	TMEM16A act	CHT allo act	CHT block conf	HEK293 CHT ctr
O=C(Oc1ccccc1C(=O)N1CCOCC1)c1ccc(F)cc1	–	–	–	-8.2	–	–	–	–
Cc1noc(NC(=O)c2c(-c3c(Cl)cccc3Cl)noc2C)c1[N+](=O)[O-]	–	–	–	-6.1	–	–	48%	–
COc1ccc(S(=O)(=O)N2CCN(C(=O)N3CCOCC3)C2C)cc1 (stereo unspecified)	–	–	–	–	–	–	·	·
COc1ccc(C(=O)Nc2ccnn2C2CCN(C(=O)c3cnsn3)CC2)cc1	–	–	–	–	–	–	·	·
COc1ccc(/C=C/C(=O)OCC(=O)Nc2ccc(N3CCOCC3)cc2)cc1OC	–	–	–	-5	–	–	–	–
Cc1ccc(N(CC(=O)NCc2ccc(Cl)cc2)S(C)(=O)=O)cc1	–	–	–	–	–	–	·	·
COc1ccc(-c2c(-c3ccccc3OC)oc3ccccc23)cn1	·	·	·	·	–	·	·	·
Cc1ccc(S(=O)(=O)NOCc2ccccc2)cc1	·	·	·	·	–	·	·	·
O=C(Nc1nc2ccc(S(=O)(=O)N3CCCCC3)cc2s1)c1cccnc1	–	–	–	-5.5	–	–	49%	–
Cn1c(=O)c(=O)n(C)c2cc(S(=O)(=O)N3CCN(Cc4ccccc4)CC3)ccc21	–	–	–	–	–	–	·	·
Cc1cc(NC(=O)COC(=O)c2ccccc2Cl)no1	·	·	·	·	–	·	·	·
Cc1cc(C)c2sc(N(CCCN(C)C)C(=O)c3ccc(S(=O)(=O)N4CCc5ccccc5C4)cc3)nc2c1	–	–	·	–	–	–	·	·
Cc1ccccc1NC(=O)c1ccc(F)c(S(=O)(=O)NCC2CCCO2)c1 (stereo unspecified)	–	–	–	-7.7	–	–	21%	–
Cc1nc(SCC(N)=O)c([N+](=O)[O-])[nH]1	–	–	–	–	–	–	·	·
Cc1ccc(NC(=O)CN(C)C(=O)Cc2ccc3c(c2)CCC3)cc1	·	·	·	·	–	·	·	·
CCc1nn2c(NCCCO)cc(C)nc2c1-c1ccc(F)cc1	–	–	–	–	–	–	·	·
O=c1[nH]c(C2CCN(S(=O)(=O)c3ccccc3C(F)(F)F)CC2)nc2c1nnn2Cc1cccc(F)c1	–	–	–	–	–	–	·	·
CC(=O)Oc1c(-c2ccco2)oc2ccccc2c1=O	–	–	–	–	–	–	·	·
Cc1cc(N=Nc2ccccc2)c(NCC(O)C(O)C(O)CO)cc1C (stereo unspecified)	–	–	–	-11	–	–	30%	–
CN(C(=O)c1ccccc1Cl)C1CCCCC1	–	–	–	-6.75	–	–	–	–
NC(=O)c1ccc(C2SCC(=O)N2Cc2ccccc2)cc1 (stereo unspecified)	–	·	–	-6.3	–	–	–	–
N#Cc1nc(Cc2cccc3ccccc23)oc1N1CCOCC1	–	–	–	-5.3	–	–	59%	–
Cc1nc(SCC(=O)NC(=O)NC2CCCCC2)nc(C)c1C	–	–	–	-10.6	–	–	3.3%	–
CC(=O)C1CCC2C3CCC4=CC(=O)C=CC4(C)C3C(=O)CC12C (stereo unspecified)	·	·	·	·	–	·	·	·
Cc1ccc(OCC(=O)NNC(=S)NC(=O)C(C)(C)C)c(Br)c1	–	–	–	-10	–	–	55%	–
SMILES	TMEM16A inh	Kir21 inh	GPR7 antag	CHT inh	TMEM16A act	CHT allo act	CHT block conf	HEK293 CHT ctr
COCCN(C(=S)Nc1cccc(OC)c1)C(C)c1cccs1 (stereo unspecified)	–	–	–	–	–	–	·	·
CCOc1ccc(NC(=O)CSc2nnc(CNC(=O)c3cccs3)o2)cc1	–	–	–	–	–	–	·	·
CCCCn1c(=O)[nH]c(=O)c2c1nc(Cn1ncc(Cl)c(Cl)c1=O)n2CCC	–	–	–	-6.14	–	–	52.7%	–
O=C(Nc1cccc(Cl)c1)c1cccc(Oc2ccc([N+](=O)[O-])cc2Cl)c1	–	–	–	–	–	–	·	·
C=CCOC(=O)C1=C[C@@H](c2cn(C(C)=O)c3ccccc23)C[C@@H](OCCCCO)O1	–	–	–	-5.27	–	–	–	–
COc1ccc(S(=O)(=O)NCC(c2ccc3c(c2)OCO3)N2CCOCC2)cc1 (stereo unspecified)	–	–	·	–	–	–	·	·
O=C(c1ccc(COc2ccccc2[N+](=O)[O-])o1)N1CCCCCC1	–	–	–	-6.1	–	–	69%	–
O=C1C[C@H]2[C@H](CO)[C@@H](OC(=O)c3ccc(-c4ccccc4)cc3)C[C@H]2O1	25	–	–	-5.8	–	–	64%	–
CCN(Cc1ccncc1)C(=O)c1cc(COc2ccc(F)cc2Cl)on1	–	–	–	-5.7	–	–	49%	–
COc1ccc(OC)c(S(=O)(=O)N2CCCC(C(=O)N3CCCCCC3)C2)c1 (stereo unspecified)	–	–	–	–	–	–	·	·
O=C(COc1cccc(Cl)c1Cl)NC1CC1	·	·	·	·	–	·	·	·
COc1ccccc1N1CCN(C(=O)C2CCN(S(=O)(=O)c3ccccc3F)CC2)CC1	·	·	·	·	–	·	·	·
Cc1cc2c(cc(C(=O)N3CCC(C(=O)NC4CCCC4)CC3)n2Cc2c(F)cccc2Cl)o1	–	–	·	-6.6	–	–	–	–
CCn1cc(CNC(=O)c2cc(COc3ccc(F)cc3F)on2)cn1	–	–	–	–	–	–	69%	–
Cn1c(=O)c(C#N)c(-c2ccc(F)cc2)c2cc(C(=O)c3cc(Cl)cc(Cl)c3O)cnc21	100	–	–	-8.2	–	–	52.8%	–
CCCCCn1c(=O)[nH]c2cc(C(=O)NCCCN3CCCCC3CC)ccc2c1=O (stereo unspecified)	–	–	–	-6	–	–	41%	–
CCCc1cc2c(=O)c(-c3cscn3)c(C(=O)OCC)oc2cc1O	–	–	–	-5.8	–	–	28%	–
O=C(Nc1ccc(OC(F)(F)F)cc1)NC1CCC(Oc2ccc(C(=O)O)cc2)CC1 (stereo unspecified)	·	·	·	·	–	·	·	·
CCCCNC(=S)NC(=O)c1ccc([N+](=O)[O-])cc1	–	–	–	–	–	–	·	·
CCCOc1ccc(C(CC(=O)O)NC(=O)CC(c2ccccc2)c2ccccc2)cc1 (stereo unspecified)	–	–	–	-6.77	–	–	24.3%	–
